# Test results as given in PubChem BioAssay AID504652 (National Center for Advancing Translational Sciences (NCATS), 2011).
# Screen size: about 360,000 compounds; about 11,000 (3.1%) were called active. No stated cut-off is given here; in the data, active means activity change below about -30%; inactive means the rest. The full list was thinned out, with actives kept by preference.
# Target: D(1A) dopamine receptor (Homo sapiens) (UniProt P21728)
# Assay: Antagonist of Human D 1 Dopamine Receptor: qHTS
# Conditions: HEK293 TREx D1 cells, calcium flux, dopamine EC80; at 10 µM; hits give low values
# How it was run: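 HEK293 T-REx cells expressing inducible, force-coupled D1 receptor; no-wash Ca dye, 30–90 min RT. Cmpd → 180 s read at 1 Hz → EC80 DA → 180 s read.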
# On the % scale 0 is the no-effect control and ±100 the full control effect.
# D(1A) dopamine receptor (Homo sapiens), sequence (P21728 whole entry, looked up): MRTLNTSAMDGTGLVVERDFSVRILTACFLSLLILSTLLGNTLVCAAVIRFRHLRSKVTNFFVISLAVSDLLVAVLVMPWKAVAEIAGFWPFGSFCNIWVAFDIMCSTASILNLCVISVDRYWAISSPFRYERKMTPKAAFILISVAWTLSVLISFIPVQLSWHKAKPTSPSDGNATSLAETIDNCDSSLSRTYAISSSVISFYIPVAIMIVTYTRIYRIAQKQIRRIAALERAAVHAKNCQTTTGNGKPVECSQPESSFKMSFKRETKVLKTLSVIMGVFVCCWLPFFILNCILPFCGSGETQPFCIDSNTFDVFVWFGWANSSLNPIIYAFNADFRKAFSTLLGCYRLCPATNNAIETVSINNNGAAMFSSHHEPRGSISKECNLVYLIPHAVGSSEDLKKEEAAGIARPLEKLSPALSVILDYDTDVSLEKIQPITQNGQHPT
row,Structure (SMILES),"activity change, negative = inhibition"
1,O=C(Nc1c2c(nn1-c1cccc(Cl)c1)CS(=O)(=O)C2)c1cccs1,-16.2% (inactive)
2,CCc1ccc(C2CC(=O)c3c([nH]c(C(=O)OCc4ccc(C)cc4)c3C)C2)cc1 (stereo not drawn),-10.1% (inactive)
3,COc1cc(OC)c2ccc(=O)oc2c1C(CCN1CCN(c2ccccc2)CC1)c1ccc2c(c1)OCO2 (stereo not drawn),-83.8% (active)
4,CCc1ccc(CNCc2c(C(=O)O)n(Cc3ccc(F)cc3Cl)c3cc(OC)ccc23)cc1,6.05% (inactive)
5,CCOC(=O)N1CCN(S(=O)(=O)N2CCCC(C(=O)NCCCN3CCC(C)CC3)C2)CC1 (stereo not drawn),2.88% (inactive)
6,O=C(Nc1ccc2ccccc2c1)Nc1ccc2snnc2c1,-44.8% (active)
7,Cc1ccc(C(=O)NC(=S)Nc2ccc(N3CCOCC3)cc2)cc1,-12.4% (inactive)
8,CCn1c(=O)c2cc(C(=O)NCCc3ccc(Cl)cc3)sc2c2ccccc21,3.78% (inactive)
9,Cc1ccc(NC(=O)CCCn2c(=O)c3cccn3c3ccccc32)cc1Cl,-14.3% (inactive)
10,Cc1ccc(NC(=O)CSc2nc3ccccc3c3nc(CCn4cncc4C)nn23)cc1F,-2.83% (inactive)
11,Cc1nnc(N2CCC(C(=O)Nc3ccc(F)cc3)CC2)c2nn(-c3ccc(Cl)cc3)c(C)c12,-3.69% (inactive)
12,Cn1nnnc1SCCNCc1ccc(Cl)c(Cl)c1,-61.6% (active)
13,COc1ccc(N(CC(=O)NC2CCCCCCC2)S(=O)(=O)c2c(C)nn(C)c2C)cc1,-2.1% (inactive)
14,O=S(=O)(c1ccc(SCc2ccccc2)nc1)N1CCCCCC1,0.949% (inactive)
15,COc1ccc(N(C)S(=O)(=O)c2ccc3c(c2)CC(C)N3C(=O)C2CC2)c(OC)c1 (stereo not drawn),-41.8% (active)
16,CC1CCCN(Cc2c(O)ccc3c(=O)c(Oc4ccc(C(C)(C)C)cc4)c(C(F)(F)F)oc23)C1 (stereo not drawn),11.8% (inactive)
17,O=C(Nc1ccc2oc(-c3ccc(O)c(Br)c3)nc2c1)c1cc2ccccc2o1,-6.68% (inactive)
18,Cc1ccc(OCCCCN2CCCCC2)c(Br)c1,-23.4% (inactive)
19,Cc1cc2c(cc3c(SCc4nc(-c5ccccc5)oc4C)nnc(C)n32)o1,-21.6% (inactive)
20,COc1ccccc1CNC(=O)C1CCN(S(=O)(=O)c2ccc3c(c2)CC(C)N3C(=O)C2CC2)CC1 (stereo not drawn),-4.76% (inactive)

row,Structure (SMILES),"activity change, negative = inhibition"
1,COc1ccc(C(=O)Nc2cccc(C(=O)OCc3cc(=O)n4c5c(sc4n3)CCCC5)c2)cc1,-2.93% (inactive)
2,COc1cc(OC)cc(C(=O)Nc2ccc3nc(Nc4cccc(C(F)(F)F)c4)cc(C)c3c2)c1,-9.91% (inactive)
3,CCN(CC)c1ccc(NS(=O)(=O)c2cc(-c3cc(C)no3)ccc2C)c(C)c1,-8.08% (inactive)
4,COc1ccc(NC(=O)C(c2ccccc2)N2Cc3ccccc3C2=O)cc1 (stereo not drawn),-6.94% (inactive)
5,CC(C)C[C@H](CO)Nc1nc(N(C)c2cccc(Cl)c2)c2ncn(C(C)C)c2n1,-34% (active)
6,CCn1c(=O)cc(OCC(=O)Nc2cc(Cl)c(OC)cc2OC)c2ccccc21,1.43% (inactive)
7,Cc1ccc(C)c(N2C(=O)N(Cc3c(F)cccc3Cl)c3ccccc3S2(=O)=O)c1,-19.3% (inactive)
8,COc1ccc(OC)c(NC(=O)Cn2c(=O)n(Cc3ccccc3)c(=O)c3ccccc32)c1,-5.43% (inactive)
9,Cc1ccccc1-c1nc2cc(NC(=O)c3cccc(OCCC(C)C)c3)ccc2o1,0.754% (inactive)
10,CCSc1nsc(NC(=O)Nc2cccc(C(C)=O)c2)n1,-35% (active)
11,Cc1ccc(-n2c(=O)c3cccnc3n2CC(=O)NCc2ccc(F)cc2)cc1C,4.39% (inactive)
12,Cn1c(=O)c2sccc2n2c(CCC(=O)NCc3ccccc3Cl)nnc12,-4.17% (inactive)
13,COc1cccc(N2CCN(C(=O)C3CCCN(S(=O)(=O)c4cnc[nH]4)C3)CC2)c1 (stereo not drawn),-10% (inactive)
14,Cc1ccc(-c2nc3ccccn3c2Nc2c(C)cccc2C)o1,-2.58% (inactive)
15,CC(Nc1nc(N2CCOCC2)nc2ccccc12)c1ccccc1 (stereo not drawn),-48.3% (active)
16,Cc1cc2ccccc2n1CCNC(=O)c1ccc(F)cc1,-21.6% (inactive)
17,Cc1nc2c(-c3ccc(F)cc3)c(C)nn2c(C)c1CCC(=O)NCc1ccco1,-61.2% (active)
18,O=C(CCSCc1ccccc1F)N1CCN(c2ccc(Cl)cc2)CC1,-33.3% (active)
19,Cc1ccc(Cl)cc1N(C)C(=O)Cn1nc(Cc2cccnc2)c2ccccc2c1=O,10.4% (inactive)
20,CCOC(=O)c1cc2c(=O)n3ccccc3nc2n(CC2CCCO2)c1=NC(=O)c1ccccc1F (stereo not drawn),7.85% (inactive)

row,Structure (SMILES),"activity change, negative = inhibition"
1,O=C(NCC(c1cccnc1)N1CCc2ccccc21)c1cccc(C(F)(F)F)c1 (stereo not drawn),4.34% (inactive)
2,COc1cccc(CN(C)CC(=O)NCc2ccccc2Cl)c1OC,-23.2% (inactive)
3,COc1ccc(NC(=O)CSc2nccn2Cc2ccc3c(c2)OCO3)cc1,6.87% (inactive)
4,COc1ccc(OC)c(-c2csc(-c3c(N)c(C(=O)c4ccccc4)n4ccccc34)n2)c1,-9.07% (inactive)
5,CCOc1ccc(NC(=O)Cn2cc(C(=O)c3ccc(C)cc3)c(=O)c3cc4c(cc32)OCCO4)cc1,4.79% (inactive)
6,Cc1ccc(C(=O)OCC(=O)NCc2cc(C)c(O)c(C)c2)cc1S(=O)(=O)N1CCCCC1,-93.9% (active)
7,CN1CCN(CC(O)COCc2ccc3c(c2)OCO3)CC1 (stereo not drawn),-5.88% (inactive)
8,NC(=O)c1ccc(NC(=O)COC(=O)c2ccc([N+](=O)[O-])cc2)cc1,1.67% (inactive)
9,Cc1cc(F)ccc1NC(=S)NCCc1ccccc1,-15.6% (inactive)
10,Cc1ccccc1-c1n[nH]c(=S)n1/N=C/c1ccc(-c2ccccc2Br)o1,-0.652% (inactive)
11,CCCN1C(=O)C(O)(CC(=O)c2ccc(CC)cc2)c2cc(Br)ccc21 (stereo not drawn),-2.04% (inactive)
12,O=C(CC1NCCNC1=O)Nc1cc(Cl)cc(Cl)c1 (stereo not drawn),4.63% (inactive)
13,CCCN(CCC)C(=O)C1CCCN(c2ncnc3c2nc2n3CCCCC2)C1 (stereo not drawn),11.5% (inactive)
14,CCCNC(=O)C1CCN(c2nc3ccc(C)cc3[nH]2)CC1,2.03% (inactive)
15,COc1ccc(CNc2nc(-c3ccc(Cl)cc3)cc(C(F)(F)F)n2)cc1,-13.9% (inactive)
16,O=C(CN1C(=O)COc2ccccc21)Nc1ccc(F)cc1,4.15% (inactive)
17,Cc1ccc(S(=O)(=O)NCCC(=O)NCc2ccc(Cl)cc2)cc1C,-35.7% (active)
18,CCc1ccc(CN(Cc2ccco2)C(=O)COc2ccc(Cl)c(C)c2)cc1,-3.05% (inactive)
